The results in this text go back to ChEMBL document CHEMBL4513216, “Probing the Open Global Health Chemical Diversity Library for Multistage-Active Starting Points for Next-Generation Antimalarials” (ACS Infect Dis, 2020).

About 8,600 (12%) of roughly 69,000 compounds showed an effect of 50% or more. For the sample, strong results were picked, then their nearest neighbours and some compounds at random.

For the assay, the system named is Plasmodium berghei. The assay can be described thus: Screen against P. berghei liver stage (PbLuc), transformed with Luciferase, at 10uM. It is filed as functional, HepG2. The note with it: tested at 10 uM.
In the case of `Cc1cnn(C2CN(Cc3nc(-c4ccco4)no3)C2)c1`, the INHIBITION is listed as -0.847%.

For `O=C(NCc1cccnc1)C1=NOC2(CCN(C(=O)N3CCCC3)C2)C1` (stereo unspecified), the INHIBITION is given as -50.9%.

On to `CCc1ncnc2c1CCN(Cc1ccc(OC)cc1)CC2`, for which the INHIBITION is 26.7%.

As for `CN1CC2(CCCN(Cc3ccc(Oc4ccccc4)cc3)C2)OC1=O` (stereo unspecified), the INHIBITION turned out to be 55%.

For `CC(C)CCN1C2(CCN(c3ncccn3)C2)c2ccccc2S1(=O)=O` (stereo unspecified), the INHIBITION is on record as 13.5%.

For `Cc1nc(CN2CCCC(NCCCOc3ccc(F)cc3)C2)no1` (stereo unspecified), the INHIBITION was 19.4%.

In the case of `OC1(CN2CCC(Cc3ncccn3)CC2)CCCCC1`, the INHIBITION turned out to be 14.6%.

As for `CSCCC(=O)N1CCCC1c1nnc2n1CCCCC2` (stereo unspecified), the INHIBITION was determined as 54.3%.

For `CCN(C(=O)CCCOc1ccccc1F)c1ccncc1`, the INHIBITION is -26.8%.

In the case of `COc1ccc(C(C)N(C)Cc2c(C(C)(C)C)[nH]c3ncccc23)cc1` (stereo unspecified), the INHIBITION is listed as -19%.

With `COc1cccc(CN2CCC3(CCN(C(=O)[C@H]4CCCO4)CC3)C2)c1`, the INHIBITION is 43.2%.

With `CC1CN(CC(=O)NC2CCOCC2)CCN1Cc1nccn1C` (stereo unspecified), the INHIBITION is 29.305%.

For the compound `Cc1ccc(CN(CCCN2CCOCC2)Cc2cnn(C)c2)o1`, the INHIBITION is recorded as 30.15%.

For `Cn1cc(C2CN(C(=O)Cc3coc(-c4ccccc4)n3)CCO2)cn1` (stereo unspecified), the INHIBITION came out at 53.9%.

`Cc1cc(NC2CCc3nc(C)nn3C2)n2ncnc2n1` (stereo unspecified): the INHIBITION is on record as -12.5%.

Turning to `N#Cc1cccc(NS(=O)(=O)c2ccc(C(=O)O)cc2F)c1`, the INHIBITION is on record as 45.7%.

Turning to `COCCc1noc(-c2cc(Cl)c3c(c2)OCCCO3)n1`, the INHIBITION is on record as -119%.

Take `NC(=O)CC1c2cccnc2C(=O)N1Cc1ccccc1` (stereo unspecified): the INHIBITION is on record as -16.4%.

As to `c1ccc(C[C@H]2CN(C3CCOCC3)CC[C@H]2OCC2CC2)cc1`, the INHIBITION is -54.1%.

Regarding `O=C(CCc1nc(-c2ccsc2)no1)NCC1CCN(C2CC2)C1` (stereo unspecified), the INHIBITION was 69%.

As to `COc1cc2c(cc1C1CC(=O)NCc3nc(N(C)C)sc31)CCC2` (stereo unspecified), the INHIBITION was 27.6%.

On to `CN(CC(N)=O)Cc1ccc(F)cc1Cl`, for which the INHIBITION was found to be -59.5%.

For the compound `CCc1cnc(COc2ccc(OC3CCCCNC3=O)cc2)o1` (stereo unspecified), the INHIBITION is recorded as 78.4%.

With `CN1CC(C(=O)NCc2cccnc2OCC(F)(F)F)CC1=O` (stereo unspecified), the INHIBITION is reported as 44.9%.

`O=C(NC[C@]12COC[C@H]1CN(C1CCOCC1)C2)c1ccco1`: the INHIBITION is given as 38.7%.

As for `COc1ccc(Br)c(C(=O)NCC2CC2)c1`, the INHIBITION was 90.2%.

As to `O=C(CCc1cc2n(n1)CCCN(C(=O)c1ccncc1)C2)NC1CC1`, the INHIBITION stood at 43.2%.

`O=c1oc(-c2ccc(F)cc2)nn1CC1CCOC1` (stereo unspecified): the INHIBITION is 62.3%.

On to `CC1CN(C(=O)c2cccc(OCc3cscn3)c2)CCO1` (stereo unspecified), for which the INHIBITION was 39.75%.

In the case of `CCOC(=O)c1cnn(C2CCN(C(=O)CCC(C)C)CC2)c1N`, the INHIBITION is 38.3%.

For the compound `Cc1cc(C(=O)N2CC[C@@]3(O)CCN(C(=O)N4CCCC4)C[C@H]3C2)no1`, the INHIBITION was 1.74%.

For `CCc1cc(N(C)Cc2cc[nH]n2)n2nc(C)c(C)c2n1`, the INHIBITION is reported as 81.7%.

On to `Cc1ccccc1CC(C)(C)NC(=O)c1cccc(OCC(N)=O)c1`, for which the INHIBITION stood at 36.3%.

Turning to `Cc1cnn(C2CCCN(C(=O)Cc3c(C)nn(C)c3C)C2)c1` (stereo unspecified), the INHIBITION is reported as 53.9%.

`O=C(NCC1(COc2cnccn2)C[C@@H](O)[C@@H](O)C1)C1CC1` (stereo partly specified): the INHIBITION was 18.2%.

With `Cc1nn(C)cc1CN1CCc2nc3sccc3c(=O)n2CC1`, the INHIBITION is listed as 30.5%.

On to `O=C(Cn1ccc2ccccc21)Nc1cc(N2CCOCC2)ncn1`, for which the INHIBITION is reported as 30.5%.

For the compound `CN(C)C(=O)COC[C@]12COC[C@H]1CN(Cc1ccco1)C2`, the INHIBITION stood at -3.33%.

For `COCC(=O)N1CCC(C)(c2cc(O)[nH]n2)CC1`, the INHIBITION is 23.9%.

For `CCCc1cc(=O)n(CC(=O)NCCOC)c(-n2nc(C)cc2C)n1`, the INHIBITION was 28.7%.

`Cc1nnc2n1CCN(C(=O)C1CCC(n3cccc3)CC1)C2` (stereo unspecified): the INHIBITION was 20.8%.

In the case of `Nc1nc2c(s1)C(c1c(F)cccc1Cl)CC(=O)N2` (stereo unspecified), the INHIBITION was 30%.

Take `COc1ccc(CN(C)C(=O)CN2CC(n3cc(C)cn3)C2)cc1F`: the INHIBITION was 17.1%.

Take `CC1c2cc(F)ccc2CCN1C(=O)c1[nH]c(=O)[nH]c(=O)c1N` (stereo unspecified): the INHIBITION was 33.4%.

For `NC(=O)C1CCCN1Cc1cccc(NC(=O)c2cccs2)c1` (stereo unspecified), the INHIBITION is listed as -8.22%.

`O=C(c1c2c(NCC3CC3)ncnc2n2ccccc12)N1CCCC1`: the INHIBITION was 26.5%.

For the compound `Cc1cccc(CN2CCc3nnc(CO)n3CC2)n1`, the INHIBITION is listed as 27.4%.

For `COc1ccc(C(=O)C2CCCN(c3cc(OC)ncn3)C2)c(C)c1` (stereo unspecified), the INHIBITION worked out at 91.8%.

On to `Cc1ncncc1C(=O)N1CCCC1c1c(C)nn(C)c1Cl` (stereo unspecified), for which the INHIBITION is given as 1.78%.

Consider `Cc1noc(C)c1-c1nc(NCCN(C)C)ncc1-c1cnccn1`, for which the INHIBITION came out at -56.2%.

`Cc1nc(CNC(C)c2cccc(S(=O)(=O)N(C)C)c2)no1` (stereo unspecified): the INHIBITION came out at 39.7%.

Regarding `Cc1nnc(C(C)Nc2cccc(COCC(F)(F)C(F)F)c2)o1` (stereo unspecified), the INHIBITION was 57.4%.

As to `COc1c(C2CCCN2C(=O)c2ccc(C#N)cc2)c(C)nn1C` (stereo unspecified), the INHIBITION is 7.67%.

Regarding `CS(=O)(=O)N[C@@H]1CN(Cc2ccc3ccccc3c2)C[C@H]1O`, the INHIBITION is -6.88%.

As to `Cn1cccc1C(=O)N1CCc2c(CNS(C)(=O)=O)cncc2C1`, the INHIBITION is reported as -7.29%.

For the compound `OCc1cn(CC2CCN(C3CCSC3)CC2)nn1` (stereo unspecified), the INHIBITION is recorded as -14.1%.
